Results as given in PubChem BioAssay.
Calls of active or inactive are those of the source.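 The calls were made as follows, unless noted: active = inhibition above 20% together with a positive visual image hit; inconclusive = visual image hit but inhibition not above 20%; inactive = no visual image hit.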

Key:
[1] = inhibitors of TNFa-induced NFkB p65 translocation, primary screen, imaging, HUVEC, MLSMR starter and 10KST1 sets (AID 438); details: HUVEC TNFa-induced p65 nuclear translocation; cell count: measured here: nuclei count (cytotoxicity indicator), at 2.08 µM; inhibition: at 2 µM, stronger effect = higher value, 0% TNFa-plus-vehicle, 100% no-TNFa wells;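 also: compound added about 3h40 before a 20 min TNFalpha stimulation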;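 as to inhibition: signal is the nuclear over cytoplasmic p65 intensity ratio per well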
[2] = inhibitors of mutant huntingtin aggregation, primary screen, imaging, exon1htt(103Q)mCFP cells, high-content imaging (AID 483;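 active = visual image review flags a hit and inhibition of aggregation exceeds 20%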;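 also: compound exposure lasted 3 days before fixation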;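 as to nuclei count: percent of the per-plate median nuclei count of sample wells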); details: exon1htt(103Q)mCFP cell line, aggregate imaging, at 2 µM; inhibition of aggregation: stronger effect = higher value; nuclei count: measured here: cell count, toxicity
[3] = inhibitors of E-selectin induction by TNFa, primary screen, imaging, HUVEC, immunofluorescence, MLSMR starter and 10KST1 sets (AID 487;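 active = visually confirmed hit in the image check and inhibition above 20%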;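 as to inhibition: signal is fraction of cell area covered by stained E-selectin grains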;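 as to nuclei count: 100% = median nuclei count of all wells on the same plate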); details: HUVEC TNFalpha-induced E-selectin immunofluorescence imaging, at 2 µM; inhibition: stronger effect = higher value; nuclei count: measured here: cell number, toxicity
[4] = biological target: Voltage-gated potassium channel subunit beta-2 (Rattus norvegicus) (UniProt P62483); assay: KvBeta enzyme negative modulators, primary screen, biochemical, NADPH fluorescence (AID 622;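 active = fluorescence slope higher than the sample average by over 3 SD, cut at about -0.22 in these data, passing the limit was not always enough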;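 also: slope of raw intensity against log time taken from 70 to 1610 s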); details: recombinant KvBeta, 4-cyanobenzaldehyde reduction, at 10 µM, stronger effect = higher value
Sequence of Voltage-gated potassium channel subunit beta-2 (Rattus norvegicus) (P62483 whole entry, looked up): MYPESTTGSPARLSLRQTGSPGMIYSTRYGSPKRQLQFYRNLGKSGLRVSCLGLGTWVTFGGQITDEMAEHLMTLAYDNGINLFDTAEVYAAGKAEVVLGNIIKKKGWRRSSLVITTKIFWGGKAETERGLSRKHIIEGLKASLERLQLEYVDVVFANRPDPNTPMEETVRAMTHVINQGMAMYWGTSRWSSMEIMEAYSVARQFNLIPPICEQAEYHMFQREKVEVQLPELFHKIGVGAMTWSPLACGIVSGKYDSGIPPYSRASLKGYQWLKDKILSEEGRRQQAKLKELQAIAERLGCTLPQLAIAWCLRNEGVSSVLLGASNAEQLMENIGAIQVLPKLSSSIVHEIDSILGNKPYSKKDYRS

[5] = biological target: Voltage-gated potassium channel subunit beta-2 (Rattus norvegicus) (UniProt P62483); assay: KvBeta positive modulators, primary screen, biochemical, NADPH fluorescence (AID 623;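 active = NADPH fluorescence slope more negative than the mean of all samples by about 3 SD, 99.7% confidence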;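 also: fluorescence intensity change per second fitted from 20 to 320 s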); details: Recombinant KvBeta, NADPH fluorescence decrease slope, 10 min; at 10 µM; stronger effect = lower value
[6] = biological target: Alpha-2C adrenergic receptor (Homo sapiens) (UniProt P18825); assay: modulators of alpha2C/GIRK thallium flux, primary screen, cell-based, HEK293 alpha2C/GIRK1/2 (AID 624;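 active = fluorescence slope after compound addition differing from the mean of all screened samples at 99.7% confidence, in either direction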;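 also: slope of fluorescence ratio to pre-addition baseline per second over 15 to 24 s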); details: thallium flux BTC fluorescence, at 10 µM, actives lie on both sides
Sequence of Alpha-2C adrenergic receptor (Homo sapiens) (P18825 whole entry, looked up): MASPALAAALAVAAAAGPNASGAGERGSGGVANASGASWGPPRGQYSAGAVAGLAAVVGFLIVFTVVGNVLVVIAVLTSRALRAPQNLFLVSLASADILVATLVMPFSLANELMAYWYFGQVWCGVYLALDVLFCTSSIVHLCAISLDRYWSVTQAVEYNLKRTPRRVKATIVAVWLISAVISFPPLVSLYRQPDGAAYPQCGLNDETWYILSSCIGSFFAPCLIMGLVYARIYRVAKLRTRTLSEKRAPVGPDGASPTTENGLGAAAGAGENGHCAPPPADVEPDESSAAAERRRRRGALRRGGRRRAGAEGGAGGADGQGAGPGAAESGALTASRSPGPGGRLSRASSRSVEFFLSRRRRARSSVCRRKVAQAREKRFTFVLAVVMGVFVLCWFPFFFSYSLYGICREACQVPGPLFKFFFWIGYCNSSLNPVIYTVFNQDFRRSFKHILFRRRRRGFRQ

[7] = inhibitors of Sendai virus-induced IRF3 signaling, primary screen, TLR/RLR signaling modifier project, cell-based, Sendai virus stimulus, luciferase, 10K MLSCN set (AID 602276;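 active = inhibition at or above 50% at 10 µM; inactive = inhibition below 50%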;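 also: firefly luciferase from ISG56 promoter only with Renilla not read in this screen; 0% = Sendai virus plus DMSO and 100% = medium plus DMSO without virus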); details: HEK293 RL24 IRF3 luciferase reporter, at 10 µM, stronger effect = higher value
[8] = inhibitors of poly I:C-induced TLR3 signaling, primary screen, cell-based, poly I:C stimulus, luciferase, 10K MLSCN set (AID 602277;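 active = inhibition of the reporter signal at or above 50%; inactive = inhibition below 50%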); details: HEK293-TLR3 RL24 IRF3 luciferase reporter, at 10 µM, stronger effect = higher value

SMILES	cell count [1]	inhibition [1]	inhibition of aggregation [2]	nuclei count [2]	inhibition [3]	nuclei count [3]	fluorescence slope [4]	NADPH fluorescence slope [5]	slope [6]	inhibition [7]	inhibition [8]
Cn1c(=O)c(=O)n(C)c2cc(S(=O)(=O)CCC(=O)N3CCOCC3)ccc21	773	0.9% (inactive)	22.5% (inactive)	93%	-79.8% (inactive)	113%	-0.569 (inactive)	-1.9e-06 (inactive)	0.00791 (inactive)	8.53% (inactive)	5.94% (inactive)
CCCNC(=O)NC1C(NC(=O)NCCC)N(C)C(=O)N1C (centres undefined)	551	-0.3% (inactive)	-4.3% (inactive)	98.1%	-60.1% (inactive)	116%	-0.461 (inactive)	2.5e-05 (inactive)	0.00546 (inactive)	-0.304% (inactive)	16.2% (inactive)
Cc1cnc(NC(=O)CSc2nnc(COc3c(C)cccc3C)o2)s1	628	10.9% (inactive)	-2.5% (inactive)	103%	-22.4% (inactive)	121%	-0.537 (inactive)	-4.4e-05 (inactive)	0.00686 (inactive)	12.1% (inactive)	39% (inactive)
Cc1cccc2sc(NC(=O)Cn3cccc3)nc12	518	-1.1% (inactive)	-6.6% (inactive)	59.1%	-13.1% (inactive)	100%	-0.603 (inactive)	-2.8e-05 (inactive)	0.0115 (active)	-3.68% (inactive)	-14% (inactive)
Cc1occc1-c1nc(-c2ccncc2)no1	706	7.3% (inactive)	6% (inactive)	95.3%	-46.6% (inactive)	126%	-0.523 (inactive)	1.8e-05 (inactive)	0.00583 (inactive)	-46.9% (inactive)	-90.8% (inactive)
CCSc1nnc(NC(=O)CSc2nnc(Cc3cccn3C)n2-c2ccc(C)cc2)s1	601	-12.3% (inactive)	-2.6% (inactive)	112%	16.8% (inactive)	75.5%	-0.596 (inactive)	1.3e-06 (inactive)	0.00655 (inactive)	3.74% (inactive)	10.5% (inactive)
Cc1cc(NC(=O)CCCN2C(=O)c3cccnc3C2=O)no1	429	5.6% (inactive)	17.7% (inactive)	100%	-64.2% (inactive)	79.6%	-0.459 (inactive)	1.6e-05 (inactive)	0.00763 (inactive)	-4.41% (inactive)	13.4% (inactive)
CC(C)(C)C(=O)CCN1C(=O)C2(OCCO2)c2ccccc21	702	-4.9% (inactive)	-30.1% (inactive)	118%	-140% (inactive)	123%	-0.497 (inactive)	-2.7e-05 (inactive)	0.00626 (inactive)	11.4% (inactive)	22.3% (inactive)
O=C1CC(c2ccccc2)CC(O)=C1C=NCCN1CCOCC1 (centres undefined)	541	-2.9% (inactive)	24.1% (inactive)	94.3%	37.7% (inactive)	99.1%	-0.441 (inactive)	1.8e-05 (inactive)	0.00626 (inactive)	7.02% (inactive)	31.4% (inactive)
